Laboratory results as given in the supplement of paper PMC7366291.
Structures can show the parent of a compound that is named as a salt.

The compounds below were run on Danio rerio Tg(wt1b:EGFP) embryo, pronephros (assay: fraction of imaged embryos annotated as normal kidney; higher = less nephrotoxic; extreme values may be limits of the assay). Conditions: 25 µM; exposure: 24-48 hpf.
Method in brief: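 The read-out is the proportion of embryos in each treatment manually annotated as normal-kidney. Exposure ran from 24 to 48 hpf at 28.5°C in 12-well plates, using dechorionated Tg(wt1b:EGFP) zebrafish embryos in 5 mM HEPES-buffered E3 with 0.003% PTU, 0.5% DMSO and 25 μM compound. For imaging, larvae were anaesthetised with tricaine, positioned dorsally in agarose-filled 96-well plates and captured by widefield fluorescence (470 nm, 10 z-slices), with scoring done on maximum projections.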

Row | Compound | fraction of imaged embryos annotated as normal kidney
1 | CCN1CCN(C(=O)N[C@@H](C(=O)N[C@@H]2C(=O)N3C(C(=O)O)=C(CSc4nnnn4C)CS[C@H]23)c2ccc(O)cc2)C(=O)C1=O [Cefoperazone dihydrate] | 0.909
2 | CN(C)/N=N/c1[nH]cnc1C(N)=O [Dacarbazine] | 1
3 | Cn1c(=O)c2c(ncn2CC(=O)O)n(C)c1=O [Acefylline] | 0.917
4 | CC(=O)N(CC(O)CO)c1c(I)c(C(=O)NCC(O)CO)c(I)c(C(=O)NCC(O)CO)c1I (stereo not given) [Iohexol] | 0.75
5 | O=c1[nH]c(=O)n(C2CCCO2)cc1F (stereo not given) [Tegafur] | 0.917
6 | COCC1=C(C(=O)OC(C)OC(=O)OC(C)C)N2C(=O)[C@@H](NC(=O)/C(=N\OC)c3csc(N)n3)[C@H]2SC1 (stereo not given in full) [Cefpodoxime proxetil] | 1
7 | CC(=O)c1ccc(S(=O)(=O)NC(=O)NC2CCCCC2)cc1 [Acetohexamide] | 0.833
8 | CCOC(=O)C(C)(C)Oc1ccc(Cl)cc1 [Clofibrate] | 0
9 | NNc1nncc2ccccc12 [Hydralazine hydrochloride] | 0.818
10 | CN[C@H](CC(C)C)C(=O)N[C@H]1C(=O)N[C@@H](CC(N)=O)C(=O)N[C@H]2C(=O)N[C@H]3C(=O)N[C@H](C(=O)N[C@H](C(=O)O)c4cc(O)cc(O)c4-c4cc3ccc4O)[C@H](O)c3ccc(c(Cl)c3)Oc3cc2cc(c3O[C@@H]2O[C@H](CO)[C@@H](O)[C@H](O)[C@H]2O[C@H]2C[C@](C)(N)[C@H](O)[C@H](C)O2)Oc2ccc(cc2Cl)[C@H]1O [Vancomycin hydrochloride] | 0.909
11 | COc1ccc(-c2cc(=S)ss2)cc1 [Anethole-trithione] | 0.909
12 | Cc1onc(-c2c(F)cccc2Cl)c1C(=O)N[C@@H]1C(=O)N2[C@@H]1SC(C)(C)[C@@H]2C(=O)O [Flucloxacillin sodium] | 0.833
13 | CCCC1C(=O)N2C(N(C)C)=Nc3ccc(C)cc3N2C1=O (stereo not given) [Azapropazone] | 0.917
14 | CCC(=O)OCC(=O)[C@@]1(OC(=O)CC)[C@H](C)C[C@H]2[C@H]3[C@H]([C@@H](O)C[C@@]21C)[C@@]1(C)C=CC(=O)C=C1C[C@H]3Cl [Alclometasone dipropionate] | 0.333
15 | CN(C)[C@@H]1C(O)=C(C(N)=O)C(=O)[C@@]2(O)C(O)=C3C(=O)c4c(O)cccc4[C@@](C)(O)[C@H]3[C@H](O)[C@@H]12 [Oxytetracycline dihydrate] | 0.909
16 | NC[C@H]1O[C@H](O[C@H]2[C@H](O)[C@@H](O[C@H]3O[C@H](CO)[C@@H](O)[C@H](N)[C@H]3O)[C@H](N)C[C@@H]2N)[C@H](N)C[C@@H]1O [Tobramycin] | 0.583
17 | CC1(C)S[C@@H]2[C@H](NC(=O)[C@H](N)c3ccccc3)C(=O)N2[C@H]1C(=O)O [Ampicillin trihydrate] | 0.917
18 | CN1CCC(OC(c2ccccc2)c2ccccc2)CC1 [Diphenylpyraline hydrochloride] | 1
19 | C[C@]12CCC(=O)C=C1CC[C@@H]1[C@@H]2[C@@H](O)C[C@@]2(C)[C@H]1CC[C@]2(O)C(=O)CO [Hydrocortisone base] | 0.5
20 | CN(C(=O)C(Cl)Cl)c1ccc(OC(=O)c2ccco2)cc1 [Diloxanide furoate] | 0.25

Row | Compound | fraction of imaged embryos annotated as normal kidney
21 | CCC1(c2ccccc2)C(=O)NCNC1=O [Primidone] | 0.917
22 | Cc1nnc(SCC2=C(C(=O)O)N3C(=O)[C@@H](NC(=O)Cn4cnnn4)[C@H]3SC2)s1 [Cefazolin sodium salt] | 0.75
23 | CCN(CC)C(C)CN1c2ccccc2Sc2ccccc21 (stereo not given) [Ethopropazine hydrochloride] | 0.917
24 | CN(C)CC/C=C1\c2ccccc2CSc2ccccc21 [Dosulepin hydrochloride] | 0.833
25 | CC(=O)[C@H]1CC[C@H]2[C@@H]3CCC4=CC(=O)CC[C@]4(C)[C@H]3CC[C@]12C [Progesterone] | 0.364
26 | O=C1CN(/N=C/c2ccc([N+](=O)[O-])o2)C(=O)N1 [Nitrofurantoin] | 0.833
27 | CC1(C)O[C@@H]2C[C@H]3[C@@H]4C[C@H](F)C5=CC(=O)C=C[C@]5(C)[C@H]4[C@@H](O)C[C@]3(C)[C@]2(C(=O)CO)O1 [Flunisolide] | 0.667
28 | CN(C)c1nc(N(C)C)nc(N(C)C)n1 [Altretamine] | 0.917
29 | Cn1c([N+](=O)[O-])cnc1COC(N)=O [Ronidazole] | 0.75
30 | CCOC(=O)C1=C(C)NC(C)=C(C(=O)OCC)C1c1ccccc1/C=C/C(=O)OC(C)(C)C [Lacidipine] | 0.167
31 | COc1cc(NS(=O)(=O)c2ccc(N)cc2)nc(OC)n1 [Sulfadimethoxine] | 1
32 | CN1C(C(=O)Nc2ccccn2)=C(O)c2sccc2S1(=O)=O [Tenoxicam] | 0.917
33 | Cc1ncc([N+](=O)[O-])n1CCO [Metronidazole] | 0.917
34 | CCCCN(CCCC)CCCOC(=O)c1ccc(N)cc1 [Butacaine] | 0.917
35 | CC(Oc1ccccc1)C(=O)N[C@@H]1C(=O)N2[C@@H]1SC(C)(C)[C@@H]2C(=O)O (stereo not given in full) [Phenethicillin potassium salt] | 0.667
36 | Cc1ccc(N(CC2=NCCN2)c2cccc(O)c2)cc1 [Phentolamine hydrochloride] | 0.667
37 | CC(=O)SCC(Cc1ccccc1)C(=O)NCC(=O)OCc1ccccc1 (stereo not given) [Racecadotril] | 0.167
38 | N=C(N)NC(=N)NCCc1ccccc1 [Phenformin hydrochloride] | 0.917
39 | CC(C)NC(=N)NC(=N)Nc1ccc(Cl)cc1 [Proguanil hydrochloride] | 0.917
40 | CN(C)CCC(c1ccccc1)c1ccccn1 (stereo not given) [Pheniramine maleate] | 0.833
